Sampled rows, rich in hits. Any-hit rate of the full collection: about 1.6%.
KCNQ2 enhance: enhances the rat KCNQ2 potassium channel | O88943 | CHO-K1 KCNQ2, FluxOR thallium flux fluorescence; active compounds read high | B-score at 10 µM | actives 0.54% (n = 310,000) | AID 2239;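 active = fluorescence ratio B-score at least 3 SD of library B-scores, with initial fluorescence B-score within 3 of them, cut at about 5.3 in these data; same plate scores as AID 2156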;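 note: B-score of peak minus minimum over baseline fluorescence ratio after K+ and Tl+ stimulus; positive B-score means potentiation of KCNQ2 with more thallium influx and brighter signal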
KCNQ2 block: KCNQ2 (rat) channel inhibition. O88943. CHO-K1 KCNQ2, FluxOR thallium flux, 20 min; active compounds read low. B-score at 10 µM. actives 1.1% (n = 310,000). AID 2156;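 active = fluorescence ratio B-score at most minus 3 library SDs, with starting brightness B-score within 2 library SDs, cut at about -5.5 in these data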
Kir21 confirm: confirmation of mouse Kir2.1 potassium channel inhibitors; shares compounds with KCNQ2 enhance; Kir2.1-expressing cells, FluxOR thallium flux fluorescence; active compounds read low; Tl flux remaining, % of negative control (active compounds read low), % at 10 µM; actives 41% (n = 2,300); AID 2032;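 active = Primary-screen hit whose thallium flux fell at least 3 control SD below untreated wells in both duplicates, with normal baseline fluorescence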
HEK293 ctr: alters thallium flux in parental HEK293 cells, Kir2.1 counter-screen; shares compounds with KCNQ2 enhance; FluxOR thallium flux fluorescence; 0% = unstimulated blank wells; FluxOR signal as % of negative control (100 = no effect), % at 10 µM; actives 19% (n = 2,300); AID 2105;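 active = dye signal at least 3 control SD above or below untreated wells in both duplicates, raw fluorescence within 3, either direction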;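 note: percent is based on the flux ratio of peak minus minimum fluorescence over baseline F0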
CHO-K1 ctr: parental CHO-K1 activity in KCNQ2 potentiator counter-screen; actives 43% (n = 1,200); parental CHO-K1 cells, FluxOR thallium flux fluorescence; zero = vehicle mean+3SD, 100% = vehicle-minus-blank window; shares compounds with KCNQ2 enhance; AID 2282; activity increase over 3SD of controls, % at 10 µM;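 active = signal rise of at least 3 SD above the untreated control mean, in both duplicate wells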;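 note: counter screen of KCNQ2 potentiator hits so any rise reflects channel-independent effects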
KCNQ1 sel pot: tests whether KCNQ2 potentiators also act on human KCNQ1 | shares compounds with KCNQ2 enhance | CHO KCNQ1 stable, FluxOR thallium flux fluorescence; beyond 3SD, as % of vehicle-control signal | activation over 3SD threshold, % at 10 µM | actives 28% (n = 1,200) | AID 2283;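 active = fluorescence ratio rise of at least 3 SD of vehicle wells above their mean, in both replicate wells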
Target sequence (P51787 whole entry, looked up): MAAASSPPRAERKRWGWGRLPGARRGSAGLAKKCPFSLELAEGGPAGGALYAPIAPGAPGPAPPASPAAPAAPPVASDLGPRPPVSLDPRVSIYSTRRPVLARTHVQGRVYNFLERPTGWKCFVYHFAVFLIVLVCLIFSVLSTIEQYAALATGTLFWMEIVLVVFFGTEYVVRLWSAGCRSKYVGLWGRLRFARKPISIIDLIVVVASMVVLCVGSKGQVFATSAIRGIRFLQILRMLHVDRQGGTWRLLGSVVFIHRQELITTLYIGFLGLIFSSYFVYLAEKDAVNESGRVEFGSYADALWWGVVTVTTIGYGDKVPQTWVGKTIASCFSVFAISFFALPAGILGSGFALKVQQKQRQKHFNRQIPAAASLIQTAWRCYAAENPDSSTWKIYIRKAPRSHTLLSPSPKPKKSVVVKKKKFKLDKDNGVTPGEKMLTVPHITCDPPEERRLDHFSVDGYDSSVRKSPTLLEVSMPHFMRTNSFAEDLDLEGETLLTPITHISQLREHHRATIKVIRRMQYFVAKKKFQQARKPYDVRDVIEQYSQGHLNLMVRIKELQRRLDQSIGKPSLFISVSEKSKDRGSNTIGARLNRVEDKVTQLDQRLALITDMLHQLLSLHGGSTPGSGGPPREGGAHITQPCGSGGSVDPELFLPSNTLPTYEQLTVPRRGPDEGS
KCNQ2 pot confirm: rat KCNQ2 channel potentiator confirmation | AID 2287 | shares compounds with KCNQ2 enhance | CHO-KCNQ2 cells, FluxOR thallium flux fluorescence | actives 68% (n = 1,200) | potentiation, less the hit threshold, % at 10 µM;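 active = fluorescence ratio rising 3 SD or more over the vehicle control mean in both replicates, plus primary screen hit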;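 note: peak minus minimum thallium fluorescence divided by baseline after K/Tl stimulus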
Kir2-1 sel: selectivity of KCNQ2 potentiators: effect on mouse Kir2.1; HEK293 Kir2.1, FluxOR thallium flux fluorescence; shares compounds with KCNQ2 enhance; activity over 3SD threshold, % at 10 µM; actives 2% (n = 1,200); AID 2345;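 active = fluorescence ratio rise of at least 3 SD above the vehicle-control mean, seen in both replicates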
KCNQ2 W236L MoA: KCNQ2 potentiators acting on retigabine-insensitive rat KCNQ2 W236L mutant; shares compounds with KCNQ2 enhance; CHO KCNQ2-W236L, automated patch clamp current; current increase over 3SD of negative controls (%), active compounds read high, % at 25 µM; actives 10% (n = 940);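 active = current increase at least 3 SD of the untreated controls above them in both duplicate recordings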
Large screens that a line does not name were inactive (follow-up assays come after a bar, where shown).

COc1ccccc1C(CNC(=O)C(C)Oc1ccc(Br)cc1)N1CCCC1 (centres undefined)	none | Kir21 confirm inactive | HEK293 ctr inactive
CC1(C)C2CC=C(/C=N/NC(=S)NCCc3ccccc3)C1C2 (centres undefined)	KCNQ2 enhance 5.5 | Kir21 confirm inactive | HEK293 ctr inactive | CHO-K1 ctr inactive | KCNQ1 sel pot inactive | KCNQ2 pot confirm inactive | Kir2-1 sel inactive
COc1ccc(NC(=O)CSc2nc3c(c(=O)n2-c2ccccc2OC)SCC3)cc1	none
CCC1Oc2ccc(C)cc2N(CC(=O)NCc2cccc(OC)c2)C1=O (centres undefined)	none (no result: KCNQ2 enhance)
COc1cc(Br)cc(/C=N/NC(=O)Cc2ccccc2)c1O	KCNQ2 enhance 5.3 | Kir21 confirm inactive | HEK293 ctr 72% | CHO-K1 ctr inactive | KCNQ1 sel pot inactive | KCNQ2 pot confirm 8.0 | Kir2-1 sel inactive | KCNQ2 W236L MoA inactive
NC(=O)c1ccsc1NC(=O)COC(=O)c1ccc(Cl)nc1	none
O=C(NCC(=O)N1CCN(c2ccccc2O)CC1)c1ccccc1	none
CC(NC(=O)C1CCCC1)c1ccc(Br)cc1 (centres undefined)	KCNQ2 enhance 7.1 | Kir21 confirm inactive | HEK293 ctr inactive | CHO-K1 ctr inactive | KCNQ1 sel pot 28 | KCNQ2 pot confirm 9.0 | Kir2-1 sel inactive | KCNQ2 W236L MoA inactive
COc1cccc(NC(=O)CSc2nc3c(sc4ccccc43)c(=O)n2CCN(C)C)c1	none
Cc1cc(C(F)(F)F)nn1Cc1ccc(C(=O)NCc2ccco2)o1	none
CC(C)N(C(=O)C(F)(F)F)C(C(=O)NC1CCCCC1)c1ccncc1 (centres undefined)	none
C/C(=N\NC(=O)C1CC1)c1ccc(N2CCOCC2)cc1	none
CN(CC(=O)NCCc1ccc(F)cc1)Cc1ccc(Br)cc1	KCNQ2 block -5.7 | Kir21 confirm 58% | HEK293 ctr inactive
CCCC1/C(=N/O)CC(c2ccccc2)NC1c1ccccc1 (centres undefined)	none (no result: KCNQ2 enhance)
O=S(=O)(NCc1ccc(Cl)cc1)c1cccc2cccnc12	none
CCc1ccc(O)c(CNCCNCc2cc(CC)ccc2O)c1	none | Kir21 confirm 50.0% | HEK293 ctr inactive
Cc1[nH][nH]c(=O)c1C(c1ccc(-c2cccc(Cl)c2)o1)c1c(C)[nH][nH]c1=O	KCNQ2 block -5.9 | Kir21 confirm inactive | HEK293 ctr inactive
CCOc1cccc(CNCCO)c1OCc1ccc(Cl)cc1Cl	none
CN(CC(=O)Nc1ccc(F)cc1)C(=O)COC(=O)C1CCN(c2ccc(C(F)(F)F)cn2)CC1	KCNQ2 enhance 13.1 | Kir21 confirm inactive | HEK293 ctr inactive | CHO-K1 ctr 79.3 | KCNQ1 sel pot inactive | KCNQ2 pot confirm 17.6 | Kir2-1 sel inactive | KCNQ2 W236L MoA inactive
O=C(N/N=C/c1cccnc1)c1cc(C2CC2)nc2ccccc12	none (no result: KCNQ2 enhance)
Cc1ccc(S(=O)(=O)c2cc3c(=O)n4cccc(C)c4nc3n(C3CCCCC3)c2=N)cc1	none (no result: KCNQ2 enhance)
COc1ccc(-c2nc(C(=O)NCC3CCCO3)cc3c2[nH]c2ccccc23)cc1 (centres undefined)	none (no result: KCNQ2 enhance)
Cc1ccccc1OCCSc1nnc(C)n1-c1ccccc1	none (no result: KCNQ2 enhance) | Kir21 confirm 46% | HEK293 ctr inactive
Cc1onc(-c2ccccc2Cl)c1C(=O)OCC(=O)Nc1cccc(S(=O)(=O)N(C)C)c1	none (no result: KCNQ2 enhance)
CCOc1cc(CNCCN2CCOCC2)ccc1OCc1ccccc1Cl	none (no result: KCNQ2 enhance)
FC(F)(F)c1nc(-c2ccncc2)ncc1-c1nnnn1-c1ccccc1	none (no result: KCNQ2 enhance)
CN(C)CCOc1ccccc1Cc1ccccc1	none
O=[N+]([O-])c1ccc(-c2nnc(-c3ccccc3)c(N3CCOCC3)n2)cc1	none (no result: KCNQ2 enhance)
COc1ccc(-c2oc3ccccc3c(=O)c2OC(C)=O)cc1	KCNQ2 enhance 6.7 | Kir21 confirm inactive | HEK293 ctr 310.5% | CHO-K1 ctr 88.8 | KCNQ1 sel pot inactive | KCNQ2 pot confirm 19.3 | Kir2-1 sel inactive | KCNQ2 W236L MoA inactive
Cc1ccc(-n2ncc(C(=O)NCC3CCN(C4CCCC4)C3)c2C2CCN(C(=O)OC(C)(C)C)CC2)cc1 (centres undefined)	none (no result: KCNQ2 enhance)
Cc1ccc(S(=O)(=O)N2c3ccccc3OCC2C(C)(C)C)cc1 (centres undefined)	none (no result: KCNQ2 enhance)
O=CN1CCN(C(=O)CC(c2ccccc2)c2cc(Br)ccc2O)CC1 (centres undefined)	none
CCN=C(NCC)SC1CC(=O)N(c2ccc(OC)cc2)C1=O (centres undefined)	none (no result: KCNQ2 enhance)
Cn1c(=O)c(C(=O)Nc2ccccc2S(N)(=O)=O)c(O)c2ccccc21	KCNQ2 enhance 6 | Kir21 confirm inactive | HEK293 ctr inactive | CHO-K1 ctr inactive | KCNQ1 sel pot inactive | KCNQ2 pot confirm inactive | Kir2-1 sel inactive
CN(c1ccccc1)c1ccc(/C=C/[N+](=O)[O-])cc1	none (no result: KCNQ2 enhance) | Kir21 confirm inactive | HEK293 ctr inactive
CCc1nc(N=Nc2c(O)[nH]c3ccccc23)c2c3c(sc2n1)CCC3	none
COc1cccc(C(=O)/C=C/Nc2ccc(S(=O)(=O)Nc3ccc(C(C)=O)cc3)cc2)c1	none (no result: KCNQ2 enhance)
CN1CCN(Cc2nc3ccccc3c(=O)n2CC#N)CC1	none
COC(=O)c1ccc(OCCN2CCCCCC2)cc1	none (no result: KCNQ2 enhance)
COc1cccc(NC(=O)Nc2cccs2)c1	none
COc1ccc(CN(C(=O)CSc2nnc(-c3ccc(F)cc3)o2)c2ccc(F)cc2)cc1	none (no result: KCNQ2 enhance)
CCOC(=O)C1=C(Cn2cnc3ccccc32)NC(=O)NC1c1cc(C)ccc1C (centres undefined)	KCNQ2 enhance 6.6 | Kir21 confirm inactive | HEK293 ctr 52% | CHO-K1 ctr inactive | KCNQ1 sel pot inactive | KCNQ2 pot confirm inactive | Kir2-1 sel inactive | KCNQ2 W236L MoA inactive
CC(C)c1nc(SCC(=O)N2CCCC2)c2c(=O)n(C)c(=O)n(C)c2n1	none
Cc1cccc(-c2nn(-c3ccccc3)cc2C(=O)NCC(c2cccs2)N2CCOCC2)c1 (centres undefined)	none (no result: KCNQ2 enhance)
Cc1c(CCOC(=O)c2cc([N+](=O)[O-])cc([N+](=O)[O-])c2)sc[n+]1CC(=O)c1ccccc1	none
Cc1ccc(O)c(CNCCNCc2cc(C)ccc2O)c1	none (no result: KCNQ2 enhance) | Kir21 confirm 38.0% | HEK293 ctr inactive
Cc1ccc(/C=C/C(=O)OCc2nc(N)nc(Nc3ccccc3C)n2)o1	KCNQ2 enhance 6.9 | Kir21 confirm inactive | HEK293 ctr inactive | CHO-K1 ctr 144.2 | KCNQ1 sel pot inactive | KCNQ2 pot confirm 2.1 | Kir2-1 sel inactive | KCNQ2 W236L MoA inactive
COc1ccc(C(CNC(=O)C(C)Oc2ccc(Br)cc2)N2CCOCC2)cc1 (centres undefined)	none (no result: KCNQ2 enhance)
COCC1CCN(Cc2cn[nH]c2-c2cc(OC)c(OC)c(OC)c2)CC1	none (no result: KCNQ2 enhance)
CC(C)Oc1ccccc1NC(=O)CSc1nc2ccccc2c(=O)n1C	none | Kir21 confirm 58% | HEK293 ctr inactive
Oc1c(Br)cc(Br)cc1C=Nc1cccc2ncccc12	KCNQ2 enhance 14 | Kir21 confirm inactive | HEK293 ctr inactive | CHO-K1 ctr inactive | KCNQ1 sel pot inactive | KCNQ2 pot confirm inactive | Kir2-1 sel inactive | KCNQ2 W236L MoA inactive

Screening results (PubChem BioAssay)
